Test results from the antibiotic and cytotoxicity screens of Wong et al. (2023).
In all, about 39,000 compounds went through this assay and about 3,300 (8.5%) were called active. The full list was thinned out, with actives kept by preference.

The compounds below were run on HepG2 (assay: cytotoxicity call (relative viability < 0.9)). Conditions: 10 µM.
With COCCNC(=O)C[C@@H]1CC[C@@H]2[C@H](COC[C@@H](O)CN2S(=O)(=O)c2ccccc2C)O1 the cytotoxicity call was “inactive”.
For C[C@@H]1CCCCO[C@H](CN(C)CC2CCCCC2)[C@H](C)CN([C@@H](C)CO)C(=O)c2cc(NC(=O)Nc3ccc(C(F)(F)F)cc3)ccc2O1, the cytotoxicity call was “active”.
For C[C@H](CO)N1C[C@H](C)[C@H](CN(C)C(=O)Nc2ccc(F)cc2)Oc2ccc(NC(=O)CCCCCC(=O)Nc3ccccc3N)cc2CC1=O, the cytotoxicity call was “inactive”.
For NNC(=O)c1ccncc1.Nc1ccc(C(=O)O)c(O)c1, the cytotoxicity call was “active”.
In the case of C[C@H](CO)N1C[C@H](C)[C@H](CN(C)Cc2ccc(C(=O)O)cc2)OCCCC[C@H](C)Oc2ccc(NC(=O)c3ccccc3)cc2C1=O, the cytotoxicity call is reported as “inactive”.
CC(C)NC(=O)N(C)C[C@@H]1Oc2c(NS(=O)(=O)c3ccc(F)cc3)cccc2C(=O)N([C@H](C)CO)C[C@@H]1C was tested, and the cytotoxicity call was “inactive”.
In the case of COC(=O)Nc1nc2cc(C(=O)c3ccccc3)ccc2[nH]1, the cytotoxicity call is reported as “active”.
With C[C@H](CO)N1C[C@H](C)[C@H](CN(C)C(=O)Nc2ccc(C(F)(F)F)cc2)OCCCC[C@H](C)Oc2ccc(NC(=O)Nc3ccc4c(c3)OCO4)cc2C1=O the cytotoxicity call was “inactive”.
With O=C(C1CC1)N1CCN(c2ncccn2)CC1 the cytotoxicity call was “inactive”.
NNS(=O)(=O)c1ccc(Cl)cc1 was tested, and the cytotoxicity call was “inactive”.
In the case of C[C@@H]1CN([C@@H](C)CO)C(=O)c2cc(NS(=O)(=O)c3ccc(Cl)cc3)ccc2O[C@@H](C)CCCCO[C@@H]1CN(C)C(=O)Cc1ccccc1, the cytotoxicity call is reported as “inactive”.
O=C(OCc1cccc(O)c1O[C@@H]1O[C@H](CO)[C@@H](O)[C@H](O)[C@H]1O)[C@]1(O)C(=O)[C@@H]2C=C[C@H]1c1c2ccc(O)c1O was tested, and the cytotoxicity call was “inactive”.
In the case of C[C@H]1CN([C@@H](C)CO)C(=O)c2cccc(NS(=O)(=O)c3ccccc3)c2O[C@H]1CN(C)Cc1ccc(Cl)c(Cl)c1, the cytotoxicity call is reported as “inactive”.
In the case of C[C@@H]1CCCCO[C@H](CN(C)Cc2ccccc2)[C@@H](C)CN([C@H](C)CO)C(=O)c2cc(NC(=O)c3ccncc3)ccc2O1, the cytotoxicity call is reported as “inactive”.
With C[C@@H]1[C@@H]([Si](C)(C)F)[C@H](CCO)O[C@@]12C(=O)N(Cc1ccccc1)c1ccc(N(C=O)c3ccccc3)cc12 the cytotoxicity call was “inactive”.
For CCC1(O)C(=O)OCc2c1cc1n(c2=O)Cc2cc3cc(O)ccc3nc2-1 (centres undefined), the cytotoxicity call was “inactive”.
For COc1ccc(S(=O)(=O)Nc2ccc3c(c2)CC(=O)N([C@H](C)CO)C[C@@H](C)[C@H](CN(C)S(=O)(=O)c2cn(C)cn2)O3)cc1, the cytotoxicity call was “inactive”.
In the case of O=C1O[C@H](c2ccccc2)[C@H](c2ccccc2)N2[C@H]1[C@@H](C(=O)N1CCCCCCC1)[C@]1(C(=O)Nc3ccc(C#CC4=CCCCC4)cc31)[C@H]2c1ccc(O)cc1, the cytotoxicity call is reported as “inactive”.
For C[C@@H]1CN([C@@H](C)CO)C(=O)Cc2cc(NC(=O)Nc3ccc4c(c3)OCO4)ccc2O[C@H]1CN(C)Cc1ccc(C(F)(F)F)cc1, the cytotoxicity call was “inactive”.
